Compound activity deposited in PubChem by NMMLSC.
MEKK2mut PB1 HTS – signal of MEK5 binding to mutant human MEKK2 PB1 domain; percent response, % at 10 µM; bead flow cytometry, Alexa488-MEK5 binding to MEKK2 mutant; 290,000 tested, 0.35% active; AID 1530; in the data active means percent response above about 24%, passing the limit was not always enough
MEKK2 WT-MEK5 – raises or lowers MEK5 binding to wildtype human MEKK2 PB1 domain; binding response (% of control), % at 10 µM; Q9Y2U5; 290,000 tested, 1.1% active; bead flow cytometry, Alexa488-MEK5 binding to MEKK2 WT; actives lie on both sides; AID 1531; in the data active means binding response below about 67% or above about 130%
GRK2 inh – inhibitors of human GRK2 displacing RNA aptamer; P25098; bead flow cytometry, FAM-aptamer displacement from GRK2; inhibition of aptamer binding, % at 10 µM; 330,000 tested, 0.59% active; AID 488847;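 active means inhibition of aptamer binding above 40%, roughly 3 SD of noise, on plates passing a quality check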;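 further: median bead fluorescence of bound FAM aptamer so fluorescent compounds give negative values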
Target sequence (P25098 whole entry, looked up): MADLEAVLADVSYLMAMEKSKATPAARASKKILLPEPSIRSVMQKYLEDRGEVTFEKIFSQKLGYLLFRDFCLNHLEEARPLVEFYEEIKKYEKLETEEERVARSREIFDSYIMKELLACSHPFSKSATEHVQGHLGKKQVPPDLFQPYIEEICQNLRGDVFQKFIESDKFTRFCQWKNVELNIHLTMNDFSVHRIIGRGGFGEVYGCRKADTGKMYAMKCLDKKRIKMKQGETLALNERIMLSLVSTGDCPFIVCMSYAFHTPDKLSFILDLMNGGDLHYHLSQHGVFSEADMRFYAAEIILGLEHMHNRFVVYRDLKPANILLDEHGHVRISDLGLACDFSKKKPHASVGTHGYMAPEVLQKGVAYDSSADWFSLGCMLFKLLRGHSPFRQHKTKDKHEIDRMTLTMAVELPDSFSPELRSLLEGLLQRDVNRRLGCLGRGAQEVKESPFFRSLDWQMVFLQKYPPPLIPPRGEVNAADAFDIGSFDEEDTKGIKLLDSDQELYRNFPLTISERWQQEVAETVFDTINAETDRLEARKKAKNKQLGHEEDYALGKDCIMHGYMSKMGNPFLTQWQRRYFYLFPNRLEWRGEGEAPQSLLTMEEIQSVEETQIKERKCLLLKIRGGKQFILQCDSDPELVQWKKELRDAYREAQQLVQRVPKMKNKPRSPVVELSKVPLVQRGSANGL
B2AR ag – human beta-2 adrenergic receptor agonism by FAP; P07550; Am2.2-beta2AR cells, FAP receptor internalization, flow cytometry; response, % (test concentration not listed); 340,000 tested, 0.43% active; AID 504454;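 active means response above a set limit, near 3 SD of response in nonfluorescent compounds, cut at about 42% in these data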
MEKK3 PB1 HTS – MEKK3-MEK5 PB1 interaction, increase or decrease; Q99759; bead-based flow cytometry, Alexa488-MEK5 binding to MEKK3; actives lie on both sides; 0 = blocked by unlabeled MEK5, 100 = vehicle; binding response (% of control), % at 10 µM; 290,000 tested, 1.4% active;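 active means binding response more than 3 SD above or below the average of its plate-row segment, actives on both sides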;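 further: Alexa488 bead fluorescence after subtracting the streptavidin-only scavenger bead signal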
MEKK2wt confirm – raises or lowers MEK5 binding to wildtype human MEKK2, retest | shares compounds with MEKK3 PB1 HTS | bead flow cytometry, Alexa488-MEK5 binding to MEKK2 WT; actives lie on both sides | binding response (% of control), % at 10 µM | 5,900 tested, 2.4% active | AID 1892; in the data active means binding response below about 16% or above about 210%; inactive means in between
MEKK2mut confirm – signal of MEK5 binding to mutant human MEKK2, retest; shares compounds with MEKK3 PB1 HTS; bead flow cytometry, Alexa488-MEK5 binding to MEKK2 mutant; percent response, % at 10 µM; 5,900 tested, 2% active; AID 1893; in the data active means percent response mostly above about 71%, no sharp cut-off; inactive means mostly below about 38%;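 further: higher means compound restores mutant binding toward wildtype level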
MEKK3 confirm – confirmation of inhibitors of MEK5 binding to human MEKK3; 5,900 tested, 1.8% active; AID 1894; shares compounds with MEKK3 PB1 HTS; bead flow cytometry, Alexa488-MEK5 binding to MEKK3; hits give low values; binding response (% of control), % at 10 µM;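 active means binding response below 72% of control, or above a set upper limit, though filed actives all read lower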;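 further: 100% = DMSO only wells and 0% = binding blocked by excess unlabeled MEK5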
* = called active by the depositor; [ ] = remark or other dose. Most compounds without a hit are left out; they make up all but 2.9% or so of the library.

CCC(=O)Nc1cccc(-c2ccc(N3CCN(C)CC3)nn2)c1 was read as MEKK2mut PB1 HTS 6, MEKK2 WT-MEK5 101, GRK2 inh 0, B2AR ag -8 and MEKK3 PB1 HTS 98.
`CC12CCCC[C@@H]1CCC1C2CCC2(C)C1CC[C@@]2(O)CNCCO` (some centres not stated) gave MEKK2mut PB1 HTS 25*, MEKK2 WT-MEK5 136*, GRK2 inh 0, B2AR ag 2, MEKK3 PB1 HTS 106, MEKK2wt confirm 107, MEKK2mut confirm 10 and MEKK3 confirm 87.
For CCN(C(=O)c1cc2c(=O)[nH]c3ccc(C)cc3c2s1)c1ccc(F)cc1 the results were MEKK2mut PB1 HTS 25, MEKK2 WT-MEK5 113, GRK2 inh 1, B2AR ag -3, MEKK3 PB1 HTS 129*, MEKK2wt confirm 95, MEKK2mut confirm -2 and MEKK3 confirm 95.
`O=C1Nc2ccc(C(F)(F)F)cc2N2CCCC12` (configuration not stated) gave MEKK2mut PB1 HTS 0, MEKK2 WT-MEK5 89, GRK2 inh 0 and MEKK3 PB1 HTS 97.
For CCN(CC)CCCN(C(=O)c1cccs1)c1nc(-c2ccc(OC)cc2)cs1 the results were MEKK2mut PB1 HTS 2, MEKK2 WT-MEK5 143*, GRK2 inh 0, B2AR ag 2, MEKK3 PB1 HTS 97, MEKK2wt confirm 116, MEKK2mut confirm 13 and MEKK3 confirm 104.
Screening CCCCCc1cc(=O)oc2c(C(CCN3CCCCC3)c3cc(OC)c(OC)c(OC)c3)c(OC)cc(OC)c12 (configuration not stated) returned MEKK2mut PB1 HTS 13, MEKK2 WT-MEK5 147*, GRK2 inh 0, B2AR ag 21, MEKK3 PB1 HTS 108, MEKK2wt confirm 155, MEKK2mut confirm 25 and MEKK3 confirm 102.
Cc1ccc(C)c(NC(=O)c2ccc(S(=O)(=O)C(F)F)cc2)c1 was read as MEKK2mut PB1 HTS 1, MEKK2 WT-MEK5 109, GRK2 inh 0, B2AR ag -10, MEKK3 PB1 HTS 132*, MEKK2wt confirm 99, MEKK2mut confirm -3 and MEKK3 confirm 101.
`OCC1(CCOc2ccccc2)CCN(CC2=Cc3cc(Cl)ccc3OC2)CC1` gave MEKK2mut PB1 HTS 7, MEKK2 WT-MEK5 153*, GRK2 inh 0, B2AR ag 4, MEKK3 PB1 HTS 109, MEKK2wt confirm 137, MEKK2mut confirm 15 and MEKK3 confirm 107.
`C#CCOCCOCCOCCNc1nc(N2CCN(C(=O)[C@H](Cc3cc4ccccc4[nH]3)n3cc([C@@H](N)C(C)CC)nn3)CC2)nc(N2CCN(C(=O)[C@H](CCCCN)n3cc([C@@H](N)CC(C)C)nn3)CC2)n1` (some centres not stated) gave MEKK2mut PB1 HTS 95*, MEKK2 WT-MEK5 247*, GRK2 inh 0, MEKK3 PB1 HTS 111, MEKK2wt confirm 232*, MEKK2mut confirm 89* and MEKK3 confirm 113.
Screening O=C(NCCCc1ccccc1)C1CCN(c2nnc(-n3cccc3)s2)CC1 returned MEKK2mut PB1 HTS 3, MEKK2 WT-MEK5 105, GRK2 inh 0, B2AR ag -25 and MEKK3 PB1 HTS 104.
`O=C(Nc1ccccc1)C(c1ccccc1)C1CCCC1` (configuration not stated) gave MEKK2mut PB1 HTS 0, MEKK2 WT-MEK5 104, B2AR ag -35, MEKK3 PB1 HTS 148*, MEKK2wt confirm 107, MEKK2mut confirm 10 and MEKK3 confirm 105.
`Oc1cc(CNC2CCCCC2)c(O)cc1CNC1CCCCC1` gave B2AR ag 14.
`Clc1ccc(-c2cn3cc(Br)ccc3n2)cc1Cl` gave MEKK2mut PB1 HTS 0, MEKK2 WT-MEK5 109, GRK2 inh 0, B2AR ag 4, MEKK3 PB1 HTS 150*, MEKK2wt confirm 93, MEKK2mut confirm -2 and MEKK3 confirm 100.
Screening N#Cc1ccc(S(=O)(=O)N2CCN(CC(=O)NCC3(N4CCOCC4)CCCCC3)CC2)cc1 returned GRK2 inh 0 and B2AR ag 4.
Screening COc1ccc(CN2CCN(C)CC2)cc1OCc1ccccc1 returned MEKK2mut PB1 HTS -9, MEKK2 WT-MEK5 82, GRK2 inh 2, B2AR ag 6, MEKK3 PB1 HTS 69*[inhibitor], MEKK2wt confirm 108, MEKK2mut confirm 7 and MEKK3 confirm 108.
`Nc1c(C(=O)C2CC2)sc2nc(-c3cccs3)cc(C(F)(F)F)c12` gave MEKK2mut PB1 HTS -1, MEKK2 WT-MEK5 59*[inhibitor], GRK2 inh 0, B2AR ag inactive, MEKK3 PB1 HTS 95, MEKK2wt confirm 85, MEKK2mut confirm -7 and MEKK3 confirm 101.
CCOC(=O)CNC(=O)CSc1nnc(NC(=O)c2ccc(S(=O)(=O)N3CCOCC3)cc2)s1 was read as MEKK2mut PB1 HTS 7, MEKK2 WT-MEK5 107, GRK2 inh 4, B2AR ag -2 and MEKK3 PB1 HTS 102.
`O=C(Cc1c(F)cccc1Cl)Nc1ccccc1-c1ccccc1` gave MEKK2mut PB1 HTS 5, MEKK2 WT-MEK5 103, GRK2 inh 1, B2AR ag 2 and MEKK3 PB1 HTS 102.
COc1ccc(C(CCN2CCCCC2)c2c(OC)cc(OC)c3c(-c4ccccc4)cc(=O)oc23)cc1 (configuration not stated) was read as MEKK2mut PB1 HTS 26*, MEKK2 WT-MEK5 182*, GRK2 inh 0, B2AR ag 31, MEKK3 PB1 HTS 106, MEKK2wt confirm 153, MEKK2mut confirm 22 and MEKK3 confirm 106.
`Cc1ccc(-c2n[nH]c(=S)n2/N=C/C=C/c2ccccc2[N+](=O)[O-])cc1` gave MEKK2mut PB1 HTS 0, MEKK2 WT-MEK5 101, GRK2 inh 0, B2AR ag -2 and MEKK3 PB1 HTS 100.
CC1=C(C(=O)Nc2ccccc2)C(c2ccc(C)o2)n2c(s/c(=C/c3ccccc3)c2=O)=N1 (configuration not stated) was read as MEKK2mut PB1 HTS -11, MEKK2 WT-MEK5 86, GRK2 inh 0, B2AR ag 4, MEKK3 PB1 HTS 82*[inhibitor], MEKK2wt confirm 96, MEKK2mut confirm -4 and MEKK3 confirm 99.
C=CCN1C(=O)/C(=C\C=C2\N(C)c3ccccc3C2(C)C)SC1=S was read as MEKK2mut PB1 HTS 7, GRK2 inh 1, MEKK3 PB1 HTS 75*[inhibitor], MEKK2wt confirm 46, MEKK2mut confirm -29 and MEKK3 confirm 75.
